# MLLE-PAM2 inh = inhibitors of microRNA-mediated deadenylation, human PABP1 MLLE binding; P11940; GST-MLLE / FITC-PAM2 fluorescence polarization; inhibition, % at 20 µM; actives 0.36% (n = 360,000); in the data active means inhibition above about 35%, passing the limit was not always enough;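 further: plate controls were DMSO wells with GST-MLLE for no effect and wells lacking GST-MLLE protein for full effect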
# eIF4H inh = inhibitors of RNA binding by human eIF4H | eIF4H fluorescence polarization binding assay | inhibition, % at 35 µM | actives 0.94% (n = 290,000);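 further: calls also rest on retests at 20 µM and on dose response follow-up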
# PABP FP inh = blocks human PABP binding to poly(A) RNA; P11940; fluorescence polarization; AID 2014; inhibition, % at 35 µM; actives 1% (n = 290,000);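 further: calls also rest on retests at 20 µM and on dose response follow-up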
# PERK inh = blocks human PERK kinase; inhibition, % at 5.6 µM; actives 0.17% (n = 220,000); Q9NZJ5; CHO PERK-DD fusion, SEAP luminescence translation reporter;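 active means inhibition above the mean inhibition of all tested compounds plus 3 SD, set separately per screening campaign, cut at about 2.9% in these data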;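 further: PERK kinase domain activated by AP20187 dimerizer at 100 nM; 0% = DMSO with dimerizer and 100% = rapamycin at 8.4 µM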
# GRK2 inh = blocks RNA aptamer binding to human GRK2; P25098; bead flow cytometry, FAM-aptamer displacement from GRK2; inhibition of aptamer binding, % at 10 µM; actives 0.59% (n = 330,000);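 active means inhibition of aptamer binding above 40%, roughly 3 SD of noise, on plates passing a quality check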;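 further: median bead fluorescence of bound FAM aptamer so fluorescent compounds give negative values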
# Target sequence (P25098 whole entry, looked up): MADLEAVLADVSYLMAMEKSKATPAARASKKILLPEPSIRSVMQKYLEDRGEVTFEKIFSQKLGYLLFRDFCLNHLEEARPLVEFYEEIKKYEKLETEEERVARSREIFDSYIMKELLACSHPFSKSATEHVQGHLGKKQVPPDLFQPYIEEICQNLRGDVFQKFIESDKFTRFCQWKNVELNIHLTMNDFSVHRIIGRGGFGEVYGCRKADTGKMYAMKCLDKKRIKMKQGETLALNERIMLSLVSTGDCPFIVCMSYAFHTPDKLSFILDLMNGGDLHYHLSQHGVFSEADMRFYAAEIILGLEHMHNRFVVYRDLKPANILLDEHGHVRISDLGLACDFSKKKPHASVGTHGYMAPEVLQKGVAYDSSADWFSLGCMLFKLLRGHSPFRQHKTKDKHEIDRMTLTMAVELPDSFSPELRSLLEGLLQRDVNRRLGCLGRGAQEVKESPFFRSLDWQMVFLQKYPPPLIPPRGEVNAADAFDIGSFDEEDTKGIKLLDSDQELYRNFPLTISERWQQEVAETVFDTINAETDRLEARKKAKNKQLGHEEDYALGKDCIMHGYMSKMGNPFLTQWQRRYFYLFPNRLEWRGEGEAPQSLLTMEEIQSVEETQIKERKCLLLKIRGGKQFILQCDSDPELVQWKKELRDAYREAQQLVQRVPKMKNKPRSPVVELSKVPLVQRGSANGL
# * hit, by the source's call; ? = inconclusive; nt = no result shown; + = active, no number; ! = not confirmed by another sample. A selection: hits, their analogues and other compounds. The true share with any hit is near 1.9%. Unless noted, how the calls were made is not given here.
SMILES,MLLE-PAM2 inh,eIF4H inh,PABP FP inh,PERK inh,GRK2 inh
COC(=O)c1c(NC(=O)c2ccc(C)o2)sc2c1CCCCC2,36.7*,9.5,7.0,-0.1,nt
C[C@H]1CC[C@H]2C(=O)N3[C@H](c4ccccc4Br)[C@@H](C)CC[C@H]3C(=O)N2[C@@H]1c1ccccc1Br,nt,1.5,9.4,0.1,2.0
Cc1cc(C)cc(NC(=S)Nc2ccc(Cl)c(Cl)c2)c1,42.6*,-3.4,4.7,0.2,2.0
CCCCN(C(=O)c1c(CC)noc1C)c1c(N)n(CCC)c(=O)[nH]c1=O,-4.4,nt,nt,nt,2.0
O=C(CSc1nnc(SCc2ccc(Cl)cc2)s1)N1CCN(C(=O)c2ccco2)CC1,-28.1,-9.6,0.1,-0.2,22.0
Cc1ccc(Cn2c(=N)c(C(=O)NCc3ccco3)cc3c(=O)n4ccccc4nc32)cc1,-30.9,74.8*,60.3*,0.0,0.0
CC(CNC(=O)CCC(=O)N1CCOc2ccccc21)c1ccccc1 (stereo not given),1.5,-7.7,-3.6,nt,0.0
COc1ccc(-c2csc(NC(=S)NC(=O)/C=C/c3ccco3)n2)cc1Br,-13.6,11.7,-7.9,1.6,0.0
O=C(N/N=C/c1cc(Br)c(Br)o1)C(O)c1ccccc1 (stereo not given),-21.8,63.3*,-10.8,0.6,6.0
O=C(CSc1nnc(-c2ccco2)o1)c1ccc[nH]1,-2.0,83.1*,9.5,0.0,4.0
Cn1c(SCC(=O)c2ccc(O)c(O)c2)nnc1-c1cccs1,6.9,50.0*,32.6*,0.4,6.0
CCCCN(C(=O)c1cc(-c2ccco2)nc2ccccc12)c1c(N)n(CCCC)c(=O)[nH]c1=O,12.4,nt,nt,nt,0.0
CC[n+]1c(/C=C(/C)SC)sc2ccccc21,45.5*,4.1,0.1,-0.1,8.0
Cc1nn(-c2ccccc2)c(N2CCCC2)c1/C=N/NC(=O)c1cc(-c2ccccc2)nc2ccccc12,-4.0,-10.5,-10.2,0.1,4.0
O=C(O)Cc1c[nH]c2ccccc12,0.9,nt,nt,nt,0.0
CCOC(=O)C1=C(O)/C(=C/c2ccc(CNC(=O)C(=O)Nc3ccc(C)cc3)o2)N=C1C,-16.9,103.4*,118.9,1.1,0.0
COc1cccc(C2C(C#N)=C(N)Oc3cc(C)n(Cc4ccco4)c(=O)c32)c1 (stereo not given),-49.0,51.2*,82.9*,0.8,0.0
O=C1NC(=O)/C(=C/c2ccc(-c3cc(C(=O)O)ccc3Cl)o2)S1,-3.2,92.0*,83.3*,nt,14.0
CN(C)C(=O)c1cccc(-c2cccc(-c3nc(C(=O)NCc4ccccc4)cc4c3[C@@H](CCO)N(S(=O)C(C)(C)C)C4)c2)c1 (stereo not given in full),-1.8,nt,nt,nt,nt
Cn1cc(/C=N/NC(=O)c2ccc(C#N)cc2F)c2ccccc21,2.9,3.5,68.7*,-0.2,0.0
O=C(O)c1cccc(-n2cccc2/C=C2/NC(=O)N(c3cccc(Cl)c3)C2=O)c1,-66.7,96.6*,81.0*,1.7,23.0
COc1ccc(CC(=O)OCn2nnc3ccccc3c2=O)cc1,4.7,-3.3,-0.9,1.4,0.0
Cc1ccc2nc(-c3cccnc3)c(NC3CCCCC3)n2c1,46.1*,17.4,0.7,0.0,4.0
O=C(Cc1ncon1)Nc1ccc(F)c(F)c1F,-1.6,5.3,6.6,3.6*,0.0
COc1ccccc1C(=O)NCCNc1ccc([N+](=O)[O-])cc1Cl,-3.1,-4.2,5.3,nt,1.0
SMILES,MLLE-PAM2 inh,eIF4H inh,PABP FP inh,PERK inh,GRK2 inh
NS(=O)(=O)c1ccc2c(c1)C1C=CCC1C(C1CC=CCC1)N2 (stereo not given),0.5,53.0*,82.2*,0.0,1.0
CCOc1cccc(C2NC(=S)NC(C)=C2C(=O)Nc2ccccc2)c1 (stereo not given),-125.1,-5.0,-7.6,1.1,7.0
CCCS(=O)(=O)NC(=O)C1(C)CCCN(C(=O)c2cccc(C(F)(F)F)c2)C1 (stereo not given),8.0,nt,nt,nt,nt
CC1CCN(c2nc3c(c(=O)[nH]c(=O)n3C)n2CC(C)CSc2nnnn2-c2ccccc2)CC1 (stereo not given),-7.8,5.3,69.0*,-0.1,0.0
COCC(=O)OC1CCn2c1nc1c2C(=O)C(C)=C(NC(C)=O)C1=O (stereo not given),4.0,nt,nt,nt,nt
Cc1ccc2ncccc2c1NC(=S)NC(=O)c1ccccc1,41.6*,2.7,59.7,-0.1,0.0
Cc1cc2cc(CNC(=O)COc3ccccc3)ccc2n1C,50.4*,8.7,9.7,-0.4,23.0
CCOc1ccc(NC(=O)CCS(=O)(=O)c2ccc3c(c2)CCCN3C(C)=O)cc1,7.1,2.4,-1.8,0.0,4.0
COc1ccc(-c2sc3cc(OC)c(OC)cc3c2-c2ccc(O)cc2)cc1,3.4,nt,nt,nt,0.0
COc1ccccc1NC(=O)CN1CC(=O)Nc2ccccc21,-11.6,-9.1,82.0*,0.3,2.0
CC1CCCCC1=NNC(=O)c1ccccc1 (stereo not given),1.4,nt,nt,nt,nt
C=CCc1cccc(/C=N/c2ncccc2O)c1O,1.4,70.5*,71.0*,-0.6,2.0
N#Cc1c(-c2ccco2)ccn(Cc2cccc(F)c2)c1=O,-1.9,69.9*,+,0.5,12.0
Cc1ccccc1CN1CCCOCCS1(=O)=O,9.0,-5.3,11.0,nt,4.0
CS(=O)(=O)NCCSc1cc(C(F)(F)F)nc2ccccc12,-0.1,63.7*,84.5*,0.3,0.0
O=C(N/N=C/C=C/c1ccccc1[N+](=O)[O-])c1cccs1,-16.7,-8.7,28.0,0.8,0.0
CC(C)[C@H](NC(=O)c1cc2cc(Cl)ccc2n1C)C(=O)N[C@@H](C(=O)O)c1ccccc1,4.1,7.0,11.9,nt,2.0
O=C(O)CC(Sc1n[nH]c(=S)s1)C(=O)O (stereo not given),5.7,4.6,8.9,1.9,4.0
CC(=O)c1cccc(NC(=O)c2cc(S(=O)(=O)N3CCCCC3)ccc2N2CCOCC2)c1,0.3,nt,nt,nt,nt
COc1ccc(N=c2oc3ccccc3cc2C(=O)Nc2ccccn2)cc1OC,nt,-0.6,5.7,0.9,72.0*
NS(=O)(=O)c1ccc(CNC(=O)/C=C/c2ccco2)cc1,-2.7,79.1*,25.7,-0.4,14.0
CC(C)N1CCc2[nH]c(=S)[nH]c(=O)c2C1,38.8,1.5,-1.0,0.6,2.0
COc1ccc(NCC(=O)Nc2cccc(C(F)(F)F)c2)cc1S(=O)(=O)N1CCOCC1,-8.2,nt,nt,nt,0.0
O=[N+]([O-])c1ccc(CSc2nc3ccccc3[nH]2)cc1,-74.1,-4.7,71.5*,0.0,2.0
Cn1c(SCC(=O)N2CCCC2)nc2ccccc2c1=O,-2.3,-14.8,-4.8,-0.3,0.0
COC(=O)C1=C(O)/C(=C\c2ccc(CNS(=O)(=O)c3ccccc3)o2)N=C1C,9.1,87.6,4.4,0.4,72.0*
C[C@H](NC(=O)c1ccc(Cl)cc1)C(=O)NNC(=O)c1cccs1,-3.3,nt,nt,nt,0.0
Cc1cc2cc(C(c3nnnn3Cc3ccccc3)N3CCc4ccccc43)c(=O)[nH]c2cc1C (stereo not given),3.7,-4.1,39.6,-1.4,0.0

# High-throughput results deposited in PubChem BioAssay by several laboratories.
